Shown are actives, neighbours in structure and some others; about 3.4% of the full set was active somewhere.
GPR151 activ: activators of human GPR151. Q8TDV0. 1% of 650,000 active. PathHunter beta-arrestin GPR151 cells, luminescence. activation, % at 11.2 µM. AID 1508602; in the data active means activation above about 4.9%;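 further: 0% = median of compound wells and 100% = cells with positive control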
MITF inh: inhibitors of human MITF. O75030. AlphaScreen MITF homodimerization, bead proximity signal. inhibition, % at 2.6 µM. 0.91% of 650,000 active. AID 1259374; in the data active means inhibition above about 50%;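 further: 0% = vehicle wells with protein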
Target sequence (O75030 whole entry, looked up): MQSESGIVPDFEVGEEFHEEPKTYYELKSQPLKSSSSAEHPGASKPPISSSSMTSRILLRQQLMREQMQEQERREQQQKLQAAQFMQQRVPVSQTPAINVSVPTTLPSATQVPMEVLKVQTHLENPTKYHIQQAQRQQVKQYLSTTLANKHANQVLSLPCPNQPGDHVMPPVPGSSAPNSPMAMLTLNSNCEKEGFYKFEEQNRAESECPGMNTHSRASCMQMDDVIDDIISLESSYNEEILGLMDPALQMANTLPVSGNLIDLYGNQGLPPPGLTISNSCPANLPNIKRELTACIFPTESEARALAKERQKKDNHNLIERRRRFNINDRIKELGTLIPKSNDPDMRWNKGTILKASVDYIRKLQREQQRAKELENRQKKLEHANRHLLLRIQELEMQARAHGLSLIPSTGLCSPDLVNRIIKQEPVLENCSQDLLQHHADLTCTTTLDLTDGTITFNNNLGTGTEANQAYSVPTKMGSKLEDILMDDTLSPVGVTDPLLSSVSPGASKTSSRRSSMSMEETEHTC
FBW7 activator: human FBW7 E3 ligase activation, primary screen | 0.13% of 650,000 active | normalized activity (activation), % at 26.1 µM | Q969H0 | AlphaScreen FBW7–phospho-cyclin E peptide binding, activator screen; in the data active means normalized activity above about 1.9%;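 further: purified mutant Fbw7 with reduced substrate affinity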
TEAD-YAP block: TEAD-YAP interaction inhibition; HEK-TIYL cells, TEAD-Gal4/YAP UAS-luciferase luminescence; AID 1259422; 1.4% of 640,000 active; inhibition, % at 9.12 µM; in the data active means inhibition above about 32%;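 further: 0% = median of test compound wells and 100% = reference inhibitor wells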
MITF confirm: human MITF inhibition, confirmation; shares compounds with MITF inh; AlphaScreen MITF homodimerization, biotin/His-MITF beads; inhibition, % at 2.6 µM; 16% of 4,700 active;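 active means inhibition above a cutoff derived from the DMSO control wells, cut at about 28% in these data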;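 further: 0% = MITF dimer wells with DMSO only; inhibitors lower the bead chemiluminescence by keeping MITF from dimerizing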
AS interf DR: optically interferes with AlphaScreen signal in dose response | shares compounds with MITF inh | AlphaScreen optical interference counterscreen, cell-free | IC50, µM | 6% of 480 active | AID 1259373; call rule not given here
AlphaScreen intf2: AlphaScreen optical interference, counter-screen. shares compounds with MITF inh. LysRS AlphaScreen counterscreen, signal interference, triplicate. inhibition, % at 2.6 µM. 7.6% of 4,700 active;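 active means inhibition above a cutoff derived from the DMSO control wells, cut at about 30% in these data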
GPR151 conf act: human GPR151 activation, confirmation screen; shares compounds with GPR151 activ; GPR151 PathHunter beta-arrestin cells, luminescence, 90 min; % of EA-reagent control over plate median; activation, % at 11.2 µM; 6,700 tested, under 10 active;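 active means mean percent activation across replicates above the confirmation screen cutoff of 4.91%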
GPR119 ag: GPR119 activation, counter-screen for GPR151 activators. AID 1508611. activation, % at 11.2 µM. GPR119 PathHunter beta-arrestin cells, luminescence, 90 min; 0 = compound-well median, 100 = enzyme-acceptor control. shares compounds with GPR151 activ. 0.3% of 6,700 active;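 active means mean percent activation in the counterscreen above 29.09%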;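 further: counterscreen on off-target GPR119 to flag nonselective hits from the GPR151 activator screen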
Numbers without * were called inactive; · = no result shown; ! = not active in a repeat.

SMILES	GPR151 activ	MITF inh	FBW7 activator	TEAD-YAP block	GPR151 conf act	GPR119 ag	others
O=C1NC(=S)NC(=O)C1=Cc1cccc([N+](=O)[O-])c1	1	-11	0	-2	·	·
CCCCCCOc1ccc(CN2CCN(CCO)CC2)cc1	5.9*	6	0	-44	1	9
Cc1ccccc1-n1c(/C=C/c2ccccc2O)nc2ccccc2c1=O	0	-7	0	14	·	·
Nc1ncnc2c1ncn2[C@@H]1O[C@H](COP(=O)(O)CP(=O)(O)OP(=O)(O)O)[C@H](O)C1O (stereo partly drawn)	-1	11	0	-4	·	·
NP(=O)(Oc1ccc(Cl)cc1)Oc1ccc(Cl)cc1	6.3*	16	0	7	2	10
CC(=O)O[C@H]1C(OC=C(C)C(=O)O)C(C)(C)CC2C3=CCC4C5(C)CCC(OC6O[C@H](C(=O)O)[C@@H](O[C@@H]7O[C@H](CO)[C@@H](O)[C@H](O)[C@H]7O)[C@H](O)[C@H]6O[C@@H]6O[C@H](CO)C(O)[C@H](O)[C@H]6O)[C@](C)(CO)C5CCC4(C)[C@]3(C)C[C@@H](O)C21CO (stereo partly drawn)	5	14	0	·	·	·
Cc1ccccc1CN1CCN(Cc2cccc(F)c2)CC1	0	80*	0	-1	·	·	MITF confirm=10;AlphaScreen intf2=15
O=[N+]([O-])N=C1NCN(C2CCN(Cc3ccccc3)CC2)CN1	5.5*	-3	0	-10	1	1
Nc1n[nH]c(CCc2nc(N)n[nH]2)n1	0	5	0	4	·	·
COc1cccc([C@H](C)NC(=O)c2cn(CCN3CCCC3)c3cc(-c4cn[nH]c4)ccc23)c1	11*	16	0	-3	0	1
CN1CCN(c2ccc([N+](=O)[O-])c(NCCO)c2)CC1	11*	-4	0	0	0	1
CC1(C)C(C(=O)Nc2ccc(Cl)cn2)C1(C)C	0	-2	0	11	·	·
O=C(O)c1c2c(nc3ccccc13)CCNC2	6.9*	-2	0	-9	1	8
COc1cccc(C2C(C#N)=C(N)Oc3n[nH]c(-c4cc(C)sc4C)c32)c1 (stereo not drawn)	1	6	0	4	·	·
CN1CCN(C(=O)C(O)(c2ccccc2)c2ccccc2)CC1	11*	-4	0	-5	0	1
CCCCC/C=C\CC(/C=C/C=C\C/C=C\CCCC(=O)O)OO (stereo not drawn)	-3	13	·	·	·	·
CCOc1ccc(C2SCC(=O)Nc3c2c(=O)[nH]n3C(CC)CC)cc1 (stereo not drawn)	7.1*	8	0	0	0	-15
CCOC(=O)C1=C(C)OC(N)=C(C(=O)OCC)C12C(=O)N(CC(N)=O)c1ccccc12 (stereo not drawn)	9.6*	2	0	11	0	-5
CCOC(=O)CCCn1c(C(=O)OCC)c(C=O)c2ccccc21	6.3*	-11	0	0	0	13
COc1ccc(CN2CCNCC2)cc1Br	-1	10	0	19	·	·
CN1CCN(Cc2ccc3c(c2)OCO3)CC1	-1	35	0	3	·	·
CC(=O)c1ccc(N2CCN(Cc3cccc(Cl)c3)CC2)cc1	1	33	0	-2	·	·
Fc1ccccc1CN1CCN(Cc2ccc(Cl)cc2)CC1	1	50	0	2	·	·
CCc1c(C)nc(N)nc1N1N=C1SCC(N)=O	9.5*	14	1	-5	-1	-8
CCOC(=O)c1cccc(NC(=O)CCc2nc(C3=CCN(C)CC3)no2)c1	2	9	1	12	·	·
SMILES	GPR151 activ	MITF inh	FBW7 activator	TEAD-YAP block	GPR151 conf act	GPR119 ag	others
Cc1ccccc1CN1CCN(c2ccc(F)cc2)CC1	1	10	0	-2	·	·
COc1ccc(CN2CCN(Cc3cccc(OC)c3)CC2)cc1	2	63*	0	2	·	·	MITF confirm=12;AlphaScreen intf2=12
CCC(=O)Nc1ccccc1N1CCN(C)CC1	0	-9	0	-5	·	·
CN1C2CCC1CC(OC(=O)CNCc1cccs1)C2 (stereo not drawn)	7.3*	52*	0	0	0	5	MITF confirm=7;AlphaScreen intf2=14
Cc1sc2c(c1C)C(c1cccc(Cl)c1)=NCC(=O)N2CC(=O)N1CCCCC1	1	4	0	7	·	·
COc1cccc(CN2CCN(Cc3ccc(C)cc3)CC2)c1	-1	77*	0	-12	·	·	MITF confirm=8;AlphaScreen intf2=1
Cc1cc(I)ccc1-n1c(/C=C\c2ccc(F)c(F)c2)nc2ccccc2c1=O	-1	13	1	-3	·	·
CC(=O)OCC(=O)[C@H]1CC[C@H]2[C@@H]3CC[C@H]4C[C@H](O)CC[C@]4(C)[C@H]3C(=O)C[C@]12C	6.2*	-5	0	·	0	7
O=c1c2ccccc2nc(/C=C/c2ccc3c(c2)OCO3)n1-c1ccccc1O	8.9*	11	0	-6	0	-5
CCC(C)N1CCN(Cc2ccc(OC)c(Br)c2)CC1 (stereo not drawn)	2	82*	0	27	·	·	MITF confirm=24;AlphaScreen intf2=14
CC(=O)c1ccc(NC(=O)c2sc3nc4c(cc3c2N)C2CCN4CC2)cc1	-1	-3	0	-22	·	·
CC1(C)C(c2ccccc2)=[N+]([O-])C(c2cccnc2)N1O (stereo not drawn)	6.2*	0	1	6	0	-7
Clc1cccc(CN2CCN(Cc3cccc(Br)c3)CC2)c1	0	50	0	10	·	·
O=c1[nH]c(O)c(/C=C2\C=CC(c3cc(Cl)ccc3Cl)=N2)c(=O)[nH]1	1	0	0	10	·	·
CCCCOC(=O)c1ccccc1C(=O)OCCCC	5.9*!	-15	0	0	1	2
COc1ccc(OC)c(CN2CCN(CC(C)C)C(CCO)C2)c1 (stereo not drawn)	1	-18	0	-5	·	·
CCOC(=O)c1c(CN2CCCCC2)n(Cc2ccccc2)c2cc(Br)c(O)cc12	5.0*	-6	0	-8	1	15
C[N+]1(C)C2CCC1CC(OC(=O)C(c1ccccc1)c1ccccc1)C2 (stereo not drawn)	-1	-6	0	-1	·	·
COc1ccc2[nH]c3c(c2c1)CCN=C3C	5.6*	-8	0	·	0	6
O=C(COc1ccc(Cl)cc1)N1CCN(Cc2ccccc2F)CC1	4	60*	0	1	·	·	MITF confirm=7;AlphaScreen intf2=1
CCOc1ccc(-n2c(=S)[nH]c3ccccc3c2=O)cc1	0	-8	0	-11	·	·
COc1ccc(O)c(CN2CCN(Cc3cccc(Cl)c3)CC2)c1	1	5	0	-5	·	·

Screening data as filed in PubChem BioAssay.
